The subject of this assay is Rolipram (rat). The assay can be described thus: PubChem AID 1788. Particulars: MDS Pharma lead profiling panel, radioligand binding, at 10 µM, stronger effect = higher value.

A number with no mark means an inactive call. The rule behind the calls is not given here.

`CCOC(=O)N1CCC(NCCNC(=O)c2ccccc2C)CC1`: the inhibition was -2%.

What is called inhibition is the change of the read-out against control, counted positive when it falls.

The record behind these values is PubChem BioAssay AID1788 (Vanderbilt High Throughput Screening Facility, 2009).
